Screening results from PubChem BioAssay.
This is a sample that favours compounds with a hit; in the whole collection about 5.9% have one here.
ATXN2 expr inh: inhibitors of ATXN2 expression; AID 1745845; Potency, µM (series often up to 57 µM), without a hit: at the top dose activity change, negative = inhibition, hits mostly inhibitors; HEK-293 ATXN2-luciferase reporter, luminescence, 24 h; 360,000 tested, 0.72% active; note: % is set by controls: 0 for no effect and ±100 for the full control effect; nearly all actives have a fitted effect of over 55% in size
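qHTS (up to 57 uM final) was run with 24 h compound exposure of reporter cells at 37 °C. Each well was multiplexed: SteadyGlo luminescence measured ATXN2-luciferase expression after a fluorogenic Gly-Phe-AFC viability readout (25 uM final).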
KB-3-1 cytotox: kills parental KB-3-1 adenocarcinoma cells | KB-3-1 viability, CellTiter-Glo ATP luminescence, 72 h | Potency, µM (doses to about 46.1 µM), hits mostly cytotoxic | 400,000 tested, 1.4% active | AID 1347075; note: % is set by controls: 0 for no effect and ±100 for the full control effect; nearly all actives have a fitted effect of over 60% in size
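Cytotoxicity measured as CellTiter-Glo luminescence after 72 h at 37 C. Compound titrations were pinned onto drug-naive KB-3-1 parental adenocarcinoma cells grown in DMEM with 10% FBS, and normalized data fitted to concentration-response curves.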
KB-V1 MDR tox: kills drug-selected multidrug resistant KB-V1 cells; Potency, µM (top dose mostly 46.1 µM), most hits filed as cytotoxic; 400,000 tested, 3.4% active; KB-V1 MDR cells viability, CellTiter-Glo, 72 h; note: % is set by controls: 0 for no effect and ±100 for the full control effect; nearly all actives have a fitted effect of over 60% in size
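KB-V1 cells (P-gp-expressing MDR subline of KB-3-1) in phenol-red-free DMEM with 10% FBS were exposed to library compounds over a concentration series for 72 h at 37 degrees C. Viability read by CellTiter-Glo luminescence; concentration-effect curves fitted after normalization.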
S2 tox: reduces viability in counter-screen for ATXN expression inhibitors; AID 651635; S2 cells (HEK-293 line with an ATXN2-luciferase reporter) viability, CellTiter-Fluor protease fluorescence, 24 h; Potency, µM (doses to about 56.7 µM), hits mostly cytotoxic; 400,000 tested, 0.49% active; note: nearly all actives have a fitted effect of over 40% in size
TGFb SMAD3 inh: blocks TGF-b signaling; HepG2 CAGA-GFP TGF-b/SMAD3 reporter, GFP fluorescence, 18 h; TGF-beta stimulated, 500 pg/mL final; Potency, µM (highest dose often 46.1 µM), without a hit: at the highest dose activity, negative = inhibition, hits mostly inhibitors; 410,000 tested, 1.2% active; AID 588855; note: % is set by controls: 0 for no effect and ±100 for the full control effect; nearly all actives have a fitted effect of over 65% in size
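HEPG2 CAGA-GFP reporter cells (1000/well, DMEM with 1% FBS) received compounds, then recombinant TGF-beta at 500 pg/mL final for 18 hours at 37 degrees C. Per-cell GFP summed per well was normalised to unstimulated and stimulated DMSO controls before curve fitting.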
HepG2 viability: HepG2 cytotoxicity, counter-screen for TGF-b inhibitors. 410,000 tested, 0.76% active. HepG2 CAGA-GFP viability, ATP luminescence, 18 h. AID 588856. Potency, µM (top dose mostly 46.1 µM), for the others: at the top dose activity change, negative = cytotoxicity, actives largely listed as cytotoxic
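CellTiter-Glo luminescence gave cytotoxicity after 18 hours at 37 degrees C. The cells were HepG2 CAGA-GFP in 1% FBS DMEM, stimulated with 500 pg/mL TGF-beta after compound addition. %Activity was normalised to no-cell wells (complete cell-killing) and DMSO (no toxicity), and curves were fitted and classified.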
* hit, by the source's call; i = inactive; ? = inconclusive; · = no result shown; ! = not confirmed by another sample. Calls come from the whole dose curve; as a rule, active = well fitted curve in the direction sought with a large enough effect; inconclusive = small, poorly fitted or top-dose-only effect, or another doubt; inactive = no such curve, though single readings can be large; an effect the other way counts as inactive or inconclusive. Potency is the fitted concentration of half-maximal effect.

SMILES	ATXN2 expr inh	KB-3-1 cytotox	KB-V1 MDR tox	S2 tox	TGFb SMAD3 inh	HepG2 viability
C=C1CCN(C(Cc2ccccc2)C(=O)N2CCOCC2)S(=O)(=O)c2ccccc21 (centres undefined)	·	·	·	·	-0.4%	5.0%
O=C(Cn1cncn1)N1CCOc2ccc(CN3CCN(c4ccccc4)CC3)cc2C1	·	·	·	i	·	·
COc1cccc(C(=O)Nc2ccc(C(=O)OCc3cc(=O)n4nc(C5CC5)sc4n3)cc2)c1	·	·	·	·	3.6%	-3.8%
C[C@H](NCc1ccc2c(c1)nc(NC(=O)c1ccc(-c3cn[nH]c3)s1)n2CCc1ccccc1)C(C)(C)C	1.93µM*	·	·	·	·	·
CCOC(=O)C1=C(C)Nc2nc(SC)nn2C1c1ccc(C(=O)OC)cc1 (centres undefined)	-20.9%	i	5.8µM*	i	3.2%	2.2%
CCOC(=O)c1cnc2ccc(OC)cc2c1NCCc1ccc(OC)c(OC)c1	28.2µM*!	i	?	?	15.8µM*!	-46.6%
O=[N+]([O-])c1cc(S(=O)(=O)Nc2ccccc2)ccc1N1CCN(c2ccc(O)cc2)CC1	-20.0%	i	i	?	?	-18.1%
O=C(Nc1ccc(Cl)cc1)Nc1nnc(CSCc2ccccc2)s1	-18.6%	i	20.6µM*	i	-4.3%	-3.8%
COc1cc(OC)cc(C(=O)N2CCCC(n3cc(C(=O)NCC(C)C)nn3)C2)c1 (centres undefined)	·	·	·	i	·	·
CN1C(=O)NC2(O)C(=O)c3ccccc3C12O (centres undefined)	-20.4%	i	i	i	-4.4%	10µM*
Cc1cc(OCC(=O)Nc2cccc(-c3nc4ccccc4o3)c2C)cc(C)c1Cl	·	?	i	·	0.3%	-23.3%
COc1cc2c(cc1OC)C(COc1ccc3c(C)cc(=O)oc3c1)N(C(=O)Cc1ccccc1)CC2 (centres undefined)	14.7%	i	i	i	20.9%	5.4%
CCCc1c(C)[nH]c2ccccc2c1=O	1.0%	i	i	i	1.8%	1.3%
COc1ccc(C)cc1S(=O)(=O)N1CCC(C)CC1	1.2%	i	18.4µM*	i	2.3%	-3.7%
Cc1cccc(C)c1NC(=O)Cn1c(=O)n(Cc2ccc3c(c2)OCO3)c(=O)c2oc3ccccc3c21	·	·	·	·	-10.2%	-12.7%
COc1ccccc1N1CCN(C(=O)C2CCCN(S(=O)(=O)c3ccc4c(c3)CCCN4C(C)=O)C2)CC1 (centres undefined)	17.8µM*!	?	i	?	?	-6.7%
COCCN(Cc1cc2cc3c(cc2nc1Cl)OCO3)C(=O)Nc1ccc(F)cc1	-20.5%	16.4µM*	?	i	-4.0%	-21.7%
CC(C)(C)c1cc(NCCCn2ccnc2)n2ncc(-c3ccc(Cl)cc3)c2n1	?	i	?	?	?	22.4µM*
CCn1c2c(c(=O)n3ncc(C(=O)N4CCN(c5ccc(C(C)=O)cc5)CC4)c13)CN(Cc1ccc(OC)cc1)CC2	?	20.6µM*	i	i	?	-19.1%
CCOC(=O)c1ccc(N=Nc2c(C)[nH]n(-c3ccccc3)c2=O)cc1	·	i	i	i	24.6%	7.0%
CCOc1ccc(S(=O)(=O)NCCc2c(C)[nH]c3c(Cl)cccc23)cc1C	?	i	i	i	15.8µM*	17.8µM*
COC(=O)CN1C(=O)S/C(=C/c2cc(C)n(C)c2C)C1=O	35.6%	i	16.4µM*	i	18.5%	-9.2%
Cc1nc(S(=O)(=O)N2CCN(c3ccc(Cl)cc3)CC2)cn1C	-0.5%	i	i	i	7.2%	-9.6%
C[C@@H]1CCC(=O)N(C[C@@H](C)CSc2ccc(Br)cc2)CC1	-19.0%	i	?	?	?	-0.5%
